Assay outcomes (PubChem BioAssay)
CCT modulator: High-Throughput Screening for Modulators of Cytosolic Chaperonin Activity. 360,000 compounds, 0.3% hits. activity change, % (no concentration beside the values), hits read low. purified chaperonin ATPase assay, HTRF ADP detection, 30 min; in the data active = activity change below about -30%
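First, chaperonin was dispensed at 40 nM or 20 nM final depending on batch activity. Next, compounds were pinned at 76 uM and ATP added at 10 uM. After 30 min at 37 °C, ADP detection reagents ran 30 min at ambient temperature.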
G9a inh: qHTS Assay for Inhibitors of Histone Lysine Methyltransferase G9a; Histone-lysine N-methyltransferase EHMT2 (Homo sapiens), Q96KQ7; G9a H3K9 monomethylation, AlphaScreen, 2 h; Potency, µM (highest dose often 102 µM), most hits filed as inhibitors; 350,000 compounds, 8.8% hits; AID 504332, 2011; note: nearly all actives have a fitted effect of over 75% in size
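Compounds were preincubated with 20 nM G9a for 15 min, after which biotinylated H3K9 peptide (500 nM) and SAM (20 uM) started a 2 h room-temperature reaction. Monomethylated product was quantified by antibody-based AlphaScreen chemiluminescence.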
MmCpn inh: Inhibitors of TCP-1 ring complex (TRiC) of Methanococcus maripaludis (MmCpn): qHTS | purified Mm-Cpn ATPase, ADP Transcreener TR-FRET | 330,000 compounds, 0.031% hits | Potency, µM (highest dose often 76.9 µM), usual class: inhibitors; note: nearly all actives have a fitted effect of over 80% in size
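Measured: ADP formation by purified Mm-CPN. Conditions: 25 nM protein, 10 uM ATP, Tris pH 7.4 with Mg2+, K+ and DTT, 37°C for 30 min. Detection: Transcreener HTRF after 30 min at room temperature.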
VDR inh: Inhibitors of the vitamin D receptor (VDR): qHTS | Vitamin D3 receptor (Homo sapiens), P11473 | 400,000 compounds, 0.93% hits | Potency, µM, usual class: inhibitors | VDR-SRC2-3 peptide fluorescence polarization, 2 h | AID 504847, 2011
Target sequence (P11473 whole entry, looked up): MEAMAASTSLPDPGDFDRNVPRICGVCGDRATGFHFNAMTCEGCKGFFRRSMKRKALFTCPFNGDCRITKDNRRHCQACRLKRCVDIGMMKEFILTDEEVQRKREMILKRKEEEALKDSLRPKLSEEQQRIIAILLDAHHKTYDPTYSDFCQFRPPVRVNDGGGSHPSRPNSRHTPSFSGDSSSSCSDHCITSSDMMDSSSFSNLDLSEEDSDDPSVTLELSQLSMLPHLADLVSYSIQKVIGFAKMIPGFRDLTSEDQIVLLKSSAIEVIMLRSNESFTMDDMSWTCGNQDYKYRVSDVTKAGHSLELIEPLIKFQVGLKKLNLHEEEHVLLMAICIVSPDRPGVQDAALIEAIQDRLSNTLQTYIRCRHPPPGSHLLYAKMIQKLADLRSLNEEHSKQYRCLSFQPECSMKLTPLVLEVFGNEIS
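Reagent solutions, kept cold and dark, are dispensed first; compounds are then pinned in at 23 nl, plates briefly spun, and incubated 2 h at ambient temperature. Inhibition of VDR–SRC2-3 peptide binding is read by fluorescence polarization.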
Sfp PPTase inh: qHTS Assay for Inhibitors of Bacillus subtilis Sfp phosphopantetheinyl transferase (PPTase) | Potency, µM, actives largely listed as inhibitors | 310,000 compounds, 3.5% hits | 4'-phosphopantetheinyl transferase ffp (Bacillus subtilis), Q9F4F7 | Biochemical Sfp PPTase activity, qHTS | AID 1490, 2009;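 note: the enzyme is Sfp with the accession as filed and its product quenches rhodamine fluorescence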
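Fluorescence-quenching assay: 15 nM Sfp-PPTase preincubated 15 min at room temperature with compound, then 5 uM rhodamine-CoA and 12.5 uM BHQ-2-labelled YbbR peptide added. Fluorescence (ex 525/em 598 nm) read at start and after 30 min; difference gives rate.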
PLK1 PBD block: qHTS for Inhibitors of PLK1-PDB (polo-like kinase 1 - polo-box domain): Primary Screen. 360,000 compounds, 2.8% hits. Potency, µM, usual class: inhibitors. Plk1 PBD binding of FITC phosphopeptide, fluorescence polarization. AID 720504, 2013; note: series mostly up to about 57 µM; nearly all actives have a fitted effect of over 65% in size
Numbers stand for hits; . = inactive; ? = inconclusive; / = no result given; [ ] = dose if it differs, or a comment. In the library only some 10% were active in any assay of this set; here they are far more common. Unless noted, calls come from the whole dose curve; as a rule, active = well fitted curve in the direction sought with a large enough effect; inconclusive = small, poorly fitted or top-dose-only effect, or another doubt; inactive = no such curve, though single readings can be large; an effect the other way counts as inactive or inconclusive.

SMILES	CCT modulator	G9a inh	MmCpn inh	VDR inh	Sfp PPTase inh	PLK1 PBD block
Cc1ccc(CO/N=C/c2c(O)cc(C)oc2=O)cc1	.	32µM	.	.	.	.
CS(=O)(=O)N(CC(=O)N1CCN(c2ccccc2)CC1)c1cccc(Br)c1	.	89.1µM	.	.	.	.
N=C(N)SCCN=C(N)N	/	/	/	.	.	/
COc1ccc(-c2cc(C(=O)Nc3sc4c(c3C#N)CCCC4)no2)cc1OC	/	10µM	/	?	/	/
O=C(NCCO)c1ccc(-c2nnc(Nc3ccc(OC(F)(F)Cl)cc3)c3ccccc23)cc1	/	.	/	.	/	/
CC1=C(C(=O)Nc2cccc(F)c2)C2(CCCCCC2)OC1=O	/	.	/	.	/	/
CN1CCN(c2nnc(-c3ccc(F)cc3)c3ccccc23)CC1	.	39.8µM	.	.	.	.
CCOc1ccc(-c2cccc(NS(=O)(=O)c3ccccc3C(F)(F)F)c2)nn1	/	.	/	.	/	/
Cc1ccc(S(=O)(=O)NCCCCCC(=O)Nc2nccs2)cc1	.	11.2µM	.	.	.	.
O=C(O)c1cccc(N2C(=O)/C(=C/c3ccc(SCc4ccc(Cl)cc4)o3)SC2=S)c1	.	20µM	.	.	39.8µM	?
COC(=O)N1C(=O)[C@@](Cc2ccccc2)(c2ccccc2)N1C(=O)OC	.	/	.	?	.	29.9µM
O=C(NCc1ccccn1)Nc1cccc(Cl)c1	-42	.	.	.	.	.
C/C(=N\Nc1ccccc1)c1c(O)cc(C)oc1=O	.	2.5µM	.	.	.	.
CCOC(=O)C(C)Sc1nc(N2CCOCC2)c2c(c1C#N)CC(C)(C)OC2 (stereo unspecified)	.	/	/	.	/	.
N#CCCN(C(=O)COC(=O)C12CC3CC(CC(O)(C3)C1)C2)c1ccc(F)cc1	.	1.41µM	.	.	/	.
O=C(c1ccco1)c1coc2c1cc(O)c1ccccc12	.	40µM	.	.	.	30µM
COc1ccc(C(=O)c2oc3ccccc3c2NC(=O)COc2cccc(C)c2C)cc1	/	.	/	.	/	/
Cc1ccccc1CNC(=O)Cc1ccc(NC(=O)N2CCCCc3ccccc32)cc1	/	.	/	.	/	/
CN(C)C1(CNCC(O)c2ccccc2)CCCCC1 (stereo unspecified)	.	20µM	.	.	.	.
CC(=O)N1c2ccc(S(=O)(=O)NCC3CCC(C(=O)Nc4cc(C)ccc4C)CC3)cc2CC1C (stereo unspecified)	/	.	/	.	/	/
Cc1c(C(=O)N2CCC(c3nc4ccccc4s3)CC2)oc2ccc(Cl)cc12	/	.	/	.	/	/
Cc1cccn2c(=O)c3cc(C#N)c(=NC(=O)c4ccco4)n(Cc4ccco4)c3nc12	.	.	.	.	?	.
C=CCSc1ncc(C(=O)OCC)c(N)n1	.	.	.	.	.	.
CCOC(=O)c1c(C)c(C(=O)NCc2ccco2)c(C)n1Cc1ccccc1	.	?	.	?	.	27µM
COc1ccc2cc(CCNS(=O)(=O)c3ccc(C)cc3)c(=O)[nH]c2c1	/	.	/	.	/	/
SMILES	CCT modulator	G9a inh	MmCpn inh	VDR inh	Sfp PPTase inh	PLK1 PBD block
CCOCCCNC(=O)C1CCN(c2nn3cc(-c4ccc(F)cc4)nc3s2)CC1	/	.	/	.	/	/
Nc1ccc2nc(-c3cccc(-c4nc5ccc(N)cc5[nH]4)c3)[nH]c2c1	.	22µM	.	?	.	.
CCN(CC)S(=O)(=O)c1ccc(N2CCOCC2)c(NC(=O)c2ccccc2)c1	.	.	.	.	.	.
O=C1CC(c2ccccc2)=Nc2ccccc2N1	.	.[12.7 µM]	.	.	.	.
CCOCCCNC(=O)Cn1cnc2c(cnn2-c2ccc(OC)cc2)c1=O	.	/	.	.	.	26.7µM
S=C(NCCc1ccccc1)Nc1ccccn1	.	1.41µM	.	.	.	.
CC(C)CNC(=O)c1cccc(NC(=O)C(C)Oc2ccccc2)c1 (stereo unspecified)	.	.	.	.	.	26.7µM
O=c1oc(-c2ccccc2)cc(Cl)c1Cl	.	.	.	.	.	11µM
O=C(NCCCNC(=O)c1ccccc1F)c1ccco1	.	.	.	.	.	.
CCOc1ccc(N=Cc2c(O)cc(C)oc2=O)cc1	.	.	.	.	.	.
O=c1[nH]cc(-c2ccccc2)c(=O)[nH]1	.	.	.	.	.	.
COc1ccc(CCNCC(O)COc2ccc(OC)cc2C(C)(C)C)cc1 (stereo unspecified)	.	45µM	.	.	?	.
CC(C)(C)CC(C)(C)N1CNC(=S)NC1	.	45µM	.	.	.	.
Cc1ccc(C)n1-c1ccc(N(C)C)cc1	.	7.1µM	.	?	40µM	.
CSc1nn(Cc2ccc(Br)cc2)c(N(C(C)=O)C(C)=O)c1S(=O)(=O)c1ccccc1	/	.	/	.	/	/
COc1cc(NS(=O)(=O)c2ccc(NC(=O)C(C)Oc3ccc(Cl)cc3Cl)cc2)nc(OC)n1 (stereo unspecified)	/	?	/	.	/	/
CN(C)c1ccc(-c2cncnc2Nc2ccccc2)cc1	/	.[0.501 µM]	/	?	.	/
O=C(c1ccco1)N1CCc2[nH]nc(-c3ccccc3)c2C1	.	79.4µM	.	.	.	.
O=S(=O)(O)c1c(NS(=O)(=O)c2ccccc2)ccc2ccccc12	/	/	/	.	/	/
Cc1cccc(-n2cnc3c(c2=O)c2nc4ccccc4nc2n3Cc2ccco2)c1	.	?	.	.	3.5µM	.
COc1cccc(C(=O)N2CCN(Cc3cn[nH]c3-c3ccc(F)cc3F)CC2)c1	.	?	.	?	.	30µM
O=C(O)c1ccccc1NC(=O)C(Cc1ccccc1)N1C(=O)c2ccccc2C1=O (stereo unspecified)	-32.4	.	.	.	.	.
Nc1nc(SCC(=O)N2CCCC2)[nH]c(=O)c1-c1ccccc1	.	.[12.7 µM]	.	.	.	6.7µM
COc1ccc(-c2nc3cnc(OC)nc3n(CCc3ccccc3)c2=O)cc1	/	.[0.501 µM]	/	.	.	/
CCC(=O)N[C@@H]1CCc2cccc(OC)c2C1	/	/	/	.	.	/
